The sequences below were run on PPARg:RXRa DBDmut IVT, anti-RXR (DBD mutation: RXRa K156A/R161A, NR concentration 270 nM, RXRa partner concentration 90 nM) (assay: PBM binding z-score (relative to random genomic background probes); higher = stronger binding; sequences stand for … in GC…GCGATTGACAGCGTAGAATGAAGG).
Summary of the method: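 Regression normalization was applied to scanned fluorescence from custom Agilent 4×180K protein-binding microarrays. Before scanning, arrays were incubated 1 h with ligand-free nuclear receptor dimers, and binding was detected with antibodies against each partner (one per run). Binding z-scores use the random background probes as reference.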

| Sequence | PBM binding z-score |
| --- | --- |
| TCTCGGAGGACAGGAAGGTCAGAGCTTTCCAGAG | 1.52 |
| ACTATTAGTTGACTTACGGCAACCGATACGACGC | -0.0111 |
| CCGGACAGGTGAAAGGTAACTCAGTCTGGTACGC | 1.68 |
| ATCGAAAGGTCGAAGTGAGTATAGAGAAAGGGAA | 0.215 |
| ATATGTAGGTTATCGGCTCATTCAGTTTGCGCAT | 6.92 |
| CCTTCTGGGCCACGAAAGGTCATTGATTCAGTGA | 5.63 |
| CAAACTAGGTCAAGCTCAAAGTCGGTTTGTGCCA | 8.39 |
| TTACCAAGGTGAAAGGTAGTTGATGCACGCCTTG | 2.96 |
| CCAACTGGGCCACGAAAGGTCATTGATTCAGTGA | 5.74 |
| AGAATGAGGTTATACGTAGATCAGGCAAGAAAGT | 3.76 |
| CAAACCAGGTCAAGGTCAAAGTCGGTTTGTGCCA | 6.42 |
| TCATATAGGTAAACAGGTGAAAGTCCGTAAGTTA | 4.87 |
| CGAACGAGAGCATGAGTTGATAGCAAATGCCGAT | -0.221 |
| ACTTACGGGTCAACGAGGTTATGGCACGCGTATA | 3.48 |
| ATCGACAGGTCGACGAGGTGAGTATACACCGTTT | -0.262 |
| CAAACTAGGTCACAGAGGTCAAAGTCCGTGCGTA | 8.82 |
| CCTACTGGGCCAAAGGTCAATGATTCCAATGCTC | 5.3 |
| GCTGCTAGGTCAAATGATGGTCAGCTAAAGCTCG | 5.24 |
| AGAATGAGTTTATACGTAGATCAGGGAAGAAAGT | -0.616 |
| TGAATGAGGGTATAAGATCAGGGAACGTTGCAAA | 0.322 |

| Sequence | PBM binding z-score |
| --- | --- |
| CCTCGGAGGACAACAGGAGGTCAGTGCTGCCAGA | -0.0147 |
| TAGCCTAGGTCAGATCGGGCCAGTATGCGCTATA | 0.347 |
| CCTTTCGGGTCAAGGTTATAGCACGGGTGGTACG | 1.96 |
| GGAACGAGGGCAAAGCTGATAGCATCTGTCGACG | 4.19 |
| TAGCCTAGGTCATTGGGGCAGTATAGTACGCATC | 3 |
| ATCTCTAGGTAAGAGTCAGTTCAGTGAAGAACGC | 1.76 |
| AGAATGAGGTTAAGATCAGGCAAACAGAATACAT | 2.85 |
| TTACGAAGGTGAAGGTCGTTGATCCCTCTGTAGA | 1.43 |
| AGAATTAGGTTATTAAGATCAGGGAATTGCGGTC | 6.63 |
| GGAACGAGGGCATTCCAGTTGATAGCATGGCGAT | 3.02 |
| TCTTGTAGTTCAAAGGTTAAGAAAGCCGAAGCCT | 1.69 |
| AATACAGGGTCACTAGGCCAGCGTAGGTACGAAT | 4.14 |
| CCTACTGGGCCATCAGCTCATTGATATCAACGTT | 3.97 |
| TAGCCTAGGTCATTCAGGGGCCAGTATTGAAAGC | 1.67 |
| TCTTGTAGATCAAAGGTTAGGAAAGCCGAAGCCT | 2.13 |
| GCGACTGAGGCATCAGCAGGTTACCATAACTTAA | -0.328 |
| ACACCAAGGTGATCGTGAGGTCGTTGATACTAAC | 0.605 |
| TAGCCTAGGTCATGGGCCAGTCTACCACGCGAAC | 1.64 |
| CGGCAAAGTTCAACTAAGGTAACGTAAAGCACGC | 0.283 |
| CGTCCAAGGTCAGAAAGGTCAGTGAATGCCGAGT | 1.91 |

Reference: the supplement of paper PMC6555819
